Results on nine compounds are retold here after PubChem BioAssay.

For part of these data: Entries with a potency or affinity are not part of this list. Active and inactive are the calls of the source. Unless noted, how the calls were made is not given here.

A short description of experiment [1]: antimalarial activity against Dd2 strain (AID 2302;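 active means growth inhibition above 50% at the single 2 µM test dose, taken to imply half-maximal potency below 2 µM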;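 further: 0% = DMSO untreated growth and 100% = chloroquine plus artemisinin killed control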). The settings on record: P. falciparum Dd2 in RBCs, LDH growth readout, 72 h; at 2 µM; hits give high values.
Experiment [2] is described as follows: human hepatoma cell viability loss – ATP luminescence, cytotoxicity control for P. falciparum antimalarial project, primary screen (AID 2303;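 active means inhibition above 50%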;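 further: 0% = DMSO wells and 100% = digitonin-killed cells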). The note with it: HepG2 viability, 24-48 h, at 10 µM, hits give high values.
For experiment [3], the target named is L-lactate dehydrogenase (Plasmodium falciparum (isolate CDC / Honduras)) (UniProt Q27743). Description: PfLDH activity inhibition – cell lysate, 3D7 strain, counter-screen for P. falciparum growth inhibition project (AID 2304).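 Further: 0% = vehicle and 100% = reference inhibitor.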 The settings on record: P. falciparum 3D7 crude extract, LDH APAD/NBT absorbance; at 2 µM; hits give high values.
Experiment [4] can be described thus: inhibition of 3D7 malaria parasite growth – strain 3D7 (AID 2306).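 Further: 0% = DMSO wells and 100% = chloroquine plus artemisinin control wells.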 The note with it: P. falciparum 3D7 erythrocytic growth, LDH absorbance, 72 h; at 2 µM; hits give high values.
For experiment [5], the target named is Calcium-dependent protein kinase 1 (Plasmodium falciparum (isolate 3D7)) (UniProt P62344). The experiment can be described thus: PfCDPK1 kinase inhibitors, biochemical, TCAMS library (AID 1159585; cut-off not given, nearly all actives have IC50 up to about 0.98 µM;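 further: inhibitors leave more ATP so luminescence rises with inhibition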). The settings on record: recombinant PfCDPK1, Kinase-Glo ATP depletion luminescence.
Experiment [6] deals with Plasmodium falciparum protein kinase 6 (PK6, PF3D7_1337100) (UniProt Q8IDW1). The experiment can be described thus: PfPK6 kinase inhibitors, biochemical, TCAMS library (AID 1159586). The note with it: recombinant PfPK6, Kinase-Glo ATP depletion luminescence.
The target in experiment [7] is Protein kinase 7 (PK7), Plasmodium falciparum 3D7 (PF3D7_0213400) (UniProt Q7YTF7). The experiment can be described thus: inhibition of Plasmodium PK7 catalytic activity – biochemical, TCAMS antimalarial set, Kinase-Glo luminescence (AID 1159587). The note with it: recombinant PfPK7, Kinase-Glo ATP depletion luminescence. (In general: In Kinase-Glo more light means more ATP remaining.)

For experiment [8], the target named is Calcium-dependent protein kinase 4 (Plasmodium falciparum (isolate 3D7)) (UniProt Q8IBS5). The experiment can be described thus: PfCDPK4 kinase inhibitors, biochemical, TCAMS library (AID 1159588; cut-off not given, nearly all actives have IC50 up to about 0.91 µM). The note with it: recombinant PfCDPK4, Kinase-Glo ATP depletion luminescence.
Sequence of Calcium-dependent protein kinase 4 (Plasmodium falciparum (isolate 3D7)) (Q8IBS5 whole entry, looked up): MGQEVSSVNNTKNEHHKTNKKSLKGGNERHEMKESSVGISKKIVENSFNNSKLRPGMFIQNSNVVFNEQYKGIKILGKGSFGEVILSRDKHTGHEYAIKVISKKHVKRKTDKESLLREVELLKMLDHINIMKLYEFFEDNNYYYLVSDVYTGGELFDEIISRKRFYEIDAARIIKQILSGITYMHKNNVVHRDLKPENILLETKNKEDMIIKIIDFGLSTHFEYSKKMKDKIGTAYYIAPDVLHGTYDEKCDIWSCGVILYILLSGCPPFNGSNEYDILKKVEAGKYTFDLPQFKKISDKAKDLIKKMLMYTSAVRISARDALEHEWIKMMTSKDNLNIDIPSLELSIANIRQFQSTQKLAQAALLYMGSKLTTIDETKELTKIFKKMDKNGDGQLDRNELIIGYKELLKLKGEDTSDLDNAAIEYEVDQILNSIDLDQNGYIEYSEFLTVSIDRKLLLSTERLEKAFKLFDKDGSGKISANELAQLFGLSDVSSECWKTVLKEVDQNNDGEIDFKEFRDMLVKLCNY

Sequence of L-lactate dehydrogenase (Plasmodium falciparum (isolate CDC / Honduras)) (Q27743 whole entry, looked up): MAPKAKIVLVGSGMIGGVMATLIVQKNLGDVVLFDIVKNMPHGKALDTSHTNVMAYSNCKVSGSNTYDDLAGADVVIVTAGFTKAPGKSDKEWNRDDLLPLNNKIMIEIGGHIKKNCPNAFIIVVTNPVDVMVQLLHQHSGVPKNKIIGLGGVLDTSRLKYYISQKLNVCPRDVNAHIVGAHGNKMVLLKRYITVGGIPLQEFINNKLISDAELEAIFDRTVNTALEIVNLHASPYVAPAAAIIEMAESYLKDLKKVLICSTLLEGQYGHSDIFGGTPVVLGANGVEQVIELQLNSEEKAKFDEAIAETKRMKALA
Sequence of Plasmodium falciparum protein kinase 6 (PK6, PF3D7_1337100) (Q8IDW1 1-305): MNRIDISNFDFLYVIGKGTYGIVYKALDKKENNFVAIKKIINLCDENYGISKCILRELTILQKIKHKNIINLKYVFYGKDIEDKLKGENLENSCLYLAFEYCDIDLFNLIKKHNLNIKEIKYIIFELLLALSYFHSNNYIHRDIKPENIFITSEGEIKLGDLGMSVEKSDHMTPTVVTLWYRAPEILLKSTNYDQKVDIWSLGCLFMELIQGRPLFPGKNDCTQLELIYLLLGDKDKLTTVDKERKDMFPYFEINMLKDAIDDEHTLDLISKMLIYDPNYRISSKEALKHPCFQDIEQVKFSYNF
Sequence of Calcium-dependent protein kinase 1 (Plasmodium falciparum (isolate 3D7)) (P62344 whole entry, looked up): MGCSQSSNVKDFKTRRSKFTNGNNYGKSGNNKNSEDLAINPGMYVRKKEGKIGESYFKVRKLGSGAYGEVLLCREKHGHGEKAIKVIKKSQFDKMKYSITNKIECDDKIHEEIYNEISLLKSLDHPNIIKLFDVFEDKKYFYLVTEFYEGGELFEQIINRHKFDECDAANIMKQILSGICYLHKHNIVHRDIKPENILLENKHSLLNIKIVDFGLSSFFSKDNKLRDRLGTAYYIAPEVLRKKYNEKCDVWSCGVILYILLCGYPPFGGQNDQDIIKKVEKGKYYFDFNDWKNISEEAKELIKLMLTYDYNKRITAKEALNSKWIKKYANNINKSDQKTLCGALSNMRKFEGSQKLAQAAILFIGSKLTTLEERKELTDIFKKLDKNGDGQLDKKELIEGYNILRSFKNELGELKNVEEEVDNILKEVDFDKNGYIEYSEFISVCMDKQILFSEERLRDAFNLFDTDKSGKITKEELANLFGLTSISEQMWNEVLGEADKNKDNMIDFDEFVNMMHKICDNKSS
Sequence of Protein kinase 7 (PK7), Plasmodium falciparum 3D7 (PF3D7_0213400) (Q7YTF7 1-343): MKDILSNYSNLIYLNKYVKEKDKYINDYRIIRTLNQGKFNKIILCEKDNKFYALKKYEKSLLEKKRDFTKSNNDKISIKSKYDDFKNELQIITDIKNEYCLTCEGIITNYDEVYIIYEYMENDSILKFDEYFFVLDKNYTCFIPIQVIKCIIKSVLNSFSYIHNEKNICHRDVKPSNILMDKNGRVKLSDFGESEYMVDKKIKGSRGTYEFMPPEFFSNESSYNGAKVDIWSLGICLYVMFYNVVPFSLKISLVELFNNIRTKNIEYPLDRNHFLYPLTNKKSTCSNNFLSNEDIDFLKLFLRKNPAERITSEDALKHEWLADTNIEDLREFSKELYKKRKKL

As to `O=C(/C=C/c1ccc(Cl)c(Cl)c1)NC1CCC(N2CCC(c3c[nH]c4ccc(O)cc34)CC2)CC1` (configuration not stated), the growth inhibition in experiment [1] is 16% (inactive); in experiment [4] it was 97% (active). Moreover, the figures for the inhibition in experiment [2] and in experiment [3] were 10% (inactive) and -9% (inactive), respectively. Also, the result in experiment [5], in experiment [6], in experiment [7] and in experiment [8] was inactive.

Take `CCCCCC(C)C(C)c1cc(O)c2c(c1)OC(C)(C)c1cnccc1-2` (configuration not stated): the growth inhibition in experiment [1] was 74% (active); in experiment [4], 94% (active). Besides, the inhibition was 7% (inactive) in experiment [2] and -3% (inactive) in experiment [3]. Besides, the outcome in experiment [5], in experiment [6], in experiment [7] and in experiment [8] was inactive.

On to `CC(C)CNCc1cccc(-c2ccc(CN(C(=O)NC3CCCCC3)C3CCN(Cc4ccccc4)CC3)cc2)c1`, for which the growth inhibition was 51% (active) in experiment [1] and 97% (active) in experiment [4]. Also, the inhibition was 27% (inactive) in experiment [2] and -2% (inactive) in experiment [3]. In addition, the outcome in experiment [5], in experiment [6], in experiment [7] and in experiment [8] was inactive.

`COc1ccc(CCNCc2ccc3nc(N)c(C)cc3c2)cc1`: the values for the growth inhibition in experiment [1] and in experiment [4] were 15% (inactive) and 100% (active), respectively. The values for the inhibition in experiment [2] and in experiment [3] were -1% (inactive) and 3% (inactive), respectively. The outcome in experiment [5], in experiment [6], in experiment [7] and in experiment [8] was inactive.

As for `Cc1cc(NC(=O)[C@@H](Nc2ccc(C#N)c3ccccc23)C2CCCCC2)ccc1F`, the growth inhibition is 83% (active) in experiment [1] and 95% (active) in experiment [4]. Besides, the inhibition in experiment [2] is 10% (inactive); in experiment [3] it was 0% (inactive). The result in experiment [5], in experiment [6], in experiment [7] and in experiment [8] was inactive.

In the case of `COC(=O)c1ccc(CC(C)NCC(O)c2cccc(OC(F)(F)F)c2)cc1` (configuration not stated), the growth inhibition in experiment [1] was 67% (active); in experiment [4] it was 98% (active). Besides, the inhibition in experiment [2] was 2% (inactive); in experiment [3] it was -2% (inactive). For the same compound, the result in experiment [5], in experiment [6], in experiment [7] and in experiment [8] was inactive.

Take `CN1CC[C@H](N(Cc2ccccc2F)c2ccc(C#N)c(Cl)c2)C1`: the growth inhibition in experiment [1] was 68% (active); in experiment [4] it was 88% (active). The inhibition in experiment [2] is 18% (inactive); in experiment [3] it was -6% (inactive). Further, the outcome in experiment [5], in experiment [6], in experiment [7] and in experiment [8] was inactive.

Turning to `Cc1[nH]c2ccccc2c1C1=CCN(CCN2CCOc3c(Br)cccc3C2=O)CC1`, the growth inhibition in experiment [1] is 76% (active); in experiment [4] it was 97% (active). Further, the inhibition in experiment [2] is 15% (inactive); in experiment [3] it was -3% (inactive). Also, the result in experiment [5], in experiment [6], in experiment [7] and in experiment [8] was inactive.

Regarding `CC[C@H]1CN2CCc3cc(OC)c(OC)cc3[C@@H]2C[C@@H]1C[C@H]1NCCc2c1cc(OC)c(O)c2Cl`, the growth inhibition in experiment [1] is 101% (active); in experiment [4], 100% (active). The inhibition was 51% (active) in experiment [2] and 2% (inactive) in experiment [3]. For the same compound, the outcome in experiment [5], in experiment [6], in experiment [7] and in experiment [8] was inactive.

A word on the inhibition: it is the change of the read-out against control, counted positive when it falls.
